Screens as filed in PubChem.
Mtb FBA inh = Mtb FBA enzyme inhibitors, primary screen, biochemical, fluorescence, strain H37Rv; inhibition, % at 1 µM; 360,000 compounds, 2.3% hits; purified M. tuberculosis FBA, fluorescence read-out; Fructose-bisphosphate aldolase (Mycobacterium tuberculosis (strain ATCC 25618 / H37Rv)), …;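 also: 0% = vehicle and 100% = reference inhibitor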
Target sequence (P9WQA3 whole entry, looked up): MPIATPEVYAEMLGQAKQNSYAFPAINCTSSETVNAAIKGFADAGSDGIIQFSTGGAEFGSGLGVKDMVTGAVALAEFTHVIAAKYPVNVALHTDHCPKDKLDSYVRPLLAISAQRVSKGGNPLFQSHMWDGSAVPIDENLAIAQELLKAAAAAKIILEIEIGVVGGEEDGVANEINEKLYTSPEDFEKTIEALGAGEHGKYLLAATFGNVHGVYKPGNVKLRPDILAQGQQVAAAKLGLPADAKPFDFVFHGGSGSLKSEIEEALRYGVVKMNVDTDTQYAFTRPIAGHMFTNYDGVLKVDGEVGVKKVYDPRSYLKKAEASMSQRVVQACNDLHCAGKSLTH
GDH-TPI counter-1 = GDH-TPI coupling enzyme inhibitors, primary screen, artefact control for M. tuberculosis FBA inhibitor project, biochemical, absorbance, full deck | GDH-TPI coupled enzyme counterscreen, NADH absorbance | inhibition, % at 4.8 µM | 360,000 compounds, 1.2% hits | AID 588335, 2011; in the data active = inhibition above about 30%;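 also: 0% = DMSO wells and 100% = wells lacking the enzyme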
FadD28 binding = inhibitors of FadD28 bisubstrate probe binding, primary screen, biochemical, fluorescence polarization, single point; Mycobacterium tuberculosis FadD28 fatty-acid-AMP ligase; inhibition, % at 12.5 µM; 360,000 compounds, 0.22% hits; AID 588549, 2011; in the data active = inhibition above about 8.5%, passing the limit was not always enough
Mtb BioA inh = M. tuberculosis BioA enzyme inhibitors, primary screen, biochemical, plate reader, single point, HTS; 7,8-diaminopelargonic acid synthase BioA (Mycobacterium tuberculosis); purified M. tuberculosis BioA enzyme; inhibition, % at 9.99 µM; 360,000 compounds, 0.096% hits; AID 602481, 2012; in the data active = inhibition above about 40%
3CLpro inhibitor = SARS-CoV 3CLpro protease inhibitors, primary screen, biochemical, quenched FRET. recombinant SARS-CoV 3CLpro, quenched FRET peptide cleavage. Replicase polyprotein 1ab (Severe acute respiratory syndrome coronavirus), P0C6X7. 290,000 compounds, 0.14% hits. inhibition, % at 6 µM; in the data active = inhibition above about 12%
Mtb FBA confirm = M. tuberculosis aldolase blockers, biochemical, fluorescence, strain H37Rv, confirmation; shares compounds with Mtb FBA inh; purified M. tuberculosis FBA, fluorescence read-out; inhibition, % at 1 µM; 5,600 compounds, 78% hits; AID 651616, 2012;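 also: 0% = vehicle wells and 100% = reference inhibitor wells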
GDH-TPI counter-2 = GDH-TPI coupling enzyme inhibitors, artefact control for M. tuberculosis FBA inhibitor project, biochemical, fluorescence, high throughput; shares compounds with Mtb FBA inh; GDH-TPI coupled enzyme counterscreen; inhibition, % at 1 µM; 5,600 compounds, 81% hits; AID 652141, 2013; in the data active = inhibition above about 10%
Starred values were filed as active, the others as inactive. The list is not random: actives were taken first. Their share in the collection is about 3.1%. Rule as the data show it, unless noted: active = inhibition above about 27%; inactive = the rest.

Results for CCc1c(C2(O)CCCCC2)[nH]c2cnccc12 ?
Mtb FBA inh: 78*; GDH-TPI counter-1: 10; FadD28 binding: 0; Mtb BioA inh: 2; Mtb FBA confirm: active; GDH-TPI counter-2: 170*

How did O=C(C[C@H]1CC[C@H]2[C@@H](COC[C@H](O)CN2C(=O)Nc2cc(Cl)cc(Cl)c2)O1)N1CCCCC1 do in these assays?
Mtb BioA inh: 0

Results for Cc1noc(C)c1NC(=O)N(C)C[C@@H]1Oc2c(NS(C)(=O)=O)cccc2C(=O)N([C@H](C)CO)C[C@H]1C ?
Mtb BioA inh: -12

Results for CCc1nc(NCC(C)C)c(C#N)c2c1COC(C)(C)C2 ?
Mtb FBA inh: -3; GDH-TPI counter-1: 1; FadD28 binding: -1; Mtb BioA inh: -1; 3CLpro inhibitor: 6

What do the screens show for `COC(=O)C1=CN(Cc2ccccc2)C=C(C(=O)OC)C1c1ccc(O)c(OC)c1`?
Mtb FBA inh: 3; GDH-TPI counter-1: 4; FadD28 binding: 0; Mtb BioA inh: 2; 3CLpro inhibitor: 3

Results for Cc1ccnc(NC(=O)CNC(=O)c2cccs2)c1 ?
Mtb FBA inh: 0; GDH-TPI counter-1: -1; FadD28 binding: 0; Mtb BioA inh: 0

Results for Cc1ccc(-n2nc(C)c3c(C)c(CCC(=O)O)c(C)nc32)cc1 ?
Mtb FBA inh: 68*; GDH-TPI counter-1: 2; FadD28 binding: -3; Mtb BioA inh: 2; 3CLpro inhibitor: 8; Mtb FBA confirm: 184*; GDH-TPI counter-2: 117*

Results for CCN(Cc1cn2cccnc2n1)C1CCCCC1 ?
Mtb FBA inh: 109*; GDH-TPI counter-1: -5; FadD28 binding: -4; Mtb BioA inh: -1; 3CLpro inhibitor: 2; Mtb FBA confirm: -4; GDH-TPI counter-2: -2

What do the screens show for `COC(=O)c1cnn(-c2ccccc2)c1/C=N/NC(=S)Nc1ccccc1`?
Mtb FBA inh: 2; GDH-TPI counter-1: 18; FadD28 binding: -3; Mtb BioA inh: -2; 3CLpro inhibitor: 0

What do the screens show for `CN1CCc2c(sc3c2C(=O)NC(c2cccs2)N3)C1` (configuration not stated)?
Mtb FBA inh: 26; GDH-TPI counter-1: 15; FadD28 binding: 1; Mtb BioA inh: -6; 3CLpro inhibitor: 2

What do the screens show for `O=C(COc1ccc2ccc(=O)oc2c1)N1CCN(c2ccccc2)CC1`?
Mtb FBA inh: 27*; GDH-TPI counter-1: 26; FadD28 binding: -3; Mtb BioA inh: 23; 3CLpro inhibitor: 2; Mtb FBA confirm: 78*; GDH-TPI counter-2: 53*

How did Cc1cccc(NC(=S)Nc2cccc3ccccc23)c1 do in these assays?
Mtb FBA inh: 47*; GDH-TPI counter-1: 12; FadD28 binding: -5; Mtb BioA inh: 0; 3CLpro inhibitor: 6; Mtb FBA confirm: 143*; GDH-TPI counter-2: 112*

What do the screens show for `Cc1ccc(S(=O)(=O)Nc2ccc3c(c2)C(=O)N([C@H](C)CO)C[C@@H](C)[C@@H](CN(C)C(=O)C2CCCCC2)OCCCC[C@@H](C)O3)cc1`?
Mtb BioA inh: 0

What do the screens show for `Cc1c(C)c2ccc(OCC(=O)N3C[C@H]4C[C@@H](C3)c3cccc(=O)n3C4)cc2oc1=O`?
Mtb FBA inh: 60*; GDH-TPI counter-1: 23; FadD28 binding: 0; Mtb BioA inh: 2; 3CLpro inhibitor: -4; Mtb FBA confirm: -8; GDH-TPI counter-2: -6

What do the screens show for `COc1ccc2oc(C(=O)OCC(=O)NCCc3ccc(S(N)(=O)=O)cc3)c(C)c2c1`?
Mtb FBA inh: 38*; GDH-TPI counter-1: 8; FadD28 binding: -1; Mtb BioA inh: 0; Mtb FBA confirm: active; GDH-TPI counter-2: 184*

Results for Cc1cc(C)n2ncc(C(=O)NCc3cccnc3)c2n1 ?
Mtb FBA inh: 42*; GDH-TPI counter-1: -1; FadD28 binding: -2; Mtb BioA inh: 6; 3CLpro inhibitor: 1; Mtb FBA confirm: 43*; GDH-TPI counter-2: 42*

How did Cn1c(=O)c2cc(NC(=O)NCc3ccc(F)cc3)ccc2n1C/C=C/c1ccccc1 do in these assays?
Mtb FBA inh: 60*; GDH-TPI counter-1: 2; FadD28 binding: -3; Mtb BioA inh: 0; Mtb FBA confirm: 26; GDH-TPI counter-2: 25*

How did Cc1cccn2c(=O)c3cc(C#N)c(=N)n(CCCN4CCOCC4)c3nc12 do in these assays?
Mtb FBA inh: 62*; GDH-TPI counter-1: 2; FadD28 binding: 1; Mtb BioA inh: 0; 3CLpro inhibitor: -8; Mtb FBA confirm: active; GDH-TPI counter-2: active

Results for CCCC(=O)Nc1ccc2c(c1)OC[C@@H](C)N(C(=O)CN(C)C)C[C@H](C)[C@@H](OC)CN(C)C2=O ?
Mtb BioA inh: -3

How did CO[C@@H]1CN(C)C(=O)c2ccc(NC(=O)c3cnccn3)cc2OC[C@@H](C)N(CCc2ccccc2)C[C@H]1C do in these assays?
Mtb BioA inh: 3

Results for CO[C@H]1CN(C)C(=O)c2ccc(NC(=O)Nc3ccccc3F)cc2OC[C@H](C)N(C(C)=O)C[C@@H]1C ?
Mtb BioA inh: 1

What do the screens show for `O=C(Nc1ccc2oc(-c3cccnc3)nc2c1)c1cc2ccccc2o1`?
Mtb FBA inh: 2; GDH-TPI counter-1: 15; FadD28 binding: -1; Mtb BioA inh: 0; 3CLpro inhibitor: -3

Results for Cc1noc(C)c1S(=O)(=O)N(C)C[C@@H]1Oc2ccc(NS(=O)(=O)c3cn(C)cn3)cc2CC(=O)N([C@@H](C)CO)C[C@H]1C ?
Mtb BioA inh: 6

What do the screens show for `Cc1cc(S(N)(=O)=O)c(N)c(S(N)(=O)=O)c1`?
Mtb FBA inh: 29*; GDH-TPI counter-1: 8; FadD28 binding: -4; Mtb BioA inh: 1; 3CLpro inhibitor: -4; Mtb FBA confirm: active; GDH-TPI counter-2: active

What do the screens show for `COc1ccc(CCNC(=O)COC(=O)c2ccccc2NCCO)cc1OC`?
Mtb FBA inh: 91*; GDH-TPI counter-1: 5; FadD28 binding: 0; Mtb BioA inh: -1; Mtb FBA confirm: 128*; GDH-TPI counter-2: 78*

What do the screens show for `CCN(C(=O)COC(=O)c1cc(-c2cccs2)nc2ccccc12)C1CCS(=O)(=O)C1` (configuration not stated)?
Mtb FBA inh: 72*; GDH-TPI counter-1: 16; FadD28 binding: -6; 3CLpro inhibitor: 1; Mtb FBA confirm: 45*; GDH-TPI counter-2: 45*
